TexasRed fluor: counter-screen for TRb-SRC2 inhibitors: fluorescence interference; Potency, µM (highest dose often 106 µM), without a hit: at the top dose fluorescence change, negative = quenching; TRb/SRC2 Texas Red total fluorescence interference; hit rate 0.29% among 280,000; active = well fitted curve in either direction with a large enough effect; inconclusive = small, poorly fitted or top-dose-only effect
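Human TRβ ligand-binding domain (0.6 uM) and Texas Red SRC2 peptide (20 nM) in Tris buffer with 1 uM T3 and 5% DMSO were incubated with pinned compound for 5 hr at ambient temperature. Total fluorescence was computed as S + 2P (555/632 nm).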
Tau fluor cs: counter-screen for tau fibril formation inhibitors | tau K18 P301L Alexa594 fluorescence, heparin fibrillization | Potency, µM (titrated, usually from 57.7 µM), for inactives: top-dose activity change, negative = decrease | hit rate 0.93% among 280,000; note: nearly all actives have a fitted effect of over 55% in size
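Human K18 P301L tau (15 uM unlabeled plus 0.24 uM Alexa 594-labeled, final) in 100 mM sodium acetate pH 7 was mixed with compound and 20 uM heparin and incubated 6 hr at 37 C.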
TRb-SRC2 inh: TRbeta-SRC2 interaction inhibition. hit rate 0.065% among 280,000. Potency, µM (highest dose often 106 µM), for the others: top-dose activity change, negative = inhibition, usual class: inhibitors. P10828. TRbeta-SRC2 peptide binding, fluorescence polarization; receptor liganded with 1 µM T3;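 note: plate controls were bound peptide for no effect and peptide without receptor for full effect; nearly all actives have a fitted effect of over 50% in size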
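Decrease in fluorescence polarization of 20 nM Texas Red SRC2 coactivator peptide flagged inhibition of its binding to 0.6 uM TRb LBD; 1 uM T3 included, incubation 5 hr, ex 555/em 632 nm.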
RGS12 GoLoco inh: inhibitors of human Gai1-RGS12 GoLoco interaction (red fluorophore) | P63096 | Gai1:RGS12 GoLoco peptide FP, rhodamine, 10 min | Potency, µM (series often up to 61.6 µM), for the others: top-dose activity, negative = inhibition, usual class: inhibitors | hit rate 0.44% among 230,000; active = well fitted inhibition curve with a large enough effect, not every such curve was filed as active; inactive = no such curve, though single readings can be large or run the other way; note: nearly all actives have a fitted effect of over 30% in size
Target sequence (P63096 whole entry, looked up): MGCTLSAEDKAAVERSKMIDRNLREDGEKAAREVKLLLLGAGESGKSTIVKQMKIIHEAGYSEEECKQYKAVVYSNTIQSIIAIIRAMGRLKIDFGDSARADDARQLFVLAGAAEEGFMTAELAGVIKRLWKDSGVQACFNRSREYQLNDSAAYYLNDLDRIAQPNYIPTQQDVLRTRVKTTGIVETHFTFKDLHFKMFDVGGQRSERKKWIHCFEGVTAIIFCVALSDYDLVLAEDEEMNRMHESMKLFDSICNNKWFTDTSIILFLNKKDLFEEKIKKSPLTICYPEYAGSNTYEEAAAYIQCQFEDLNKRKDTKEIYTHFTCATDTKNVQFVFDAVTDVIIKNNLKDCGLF
Tau fibril ThT: tau fibrillization inhibition (ThT binding). Potency, µM (series often up to 57.4 µM), inactives show top-dose activity, negative = inhibition, most hits filed as inhibitors. P10636. AID 1460. hit rate 2.1% among 270,000. recombinant tau K18 P301L (four-repeat tau fragment), heparin-induced fibrillization, ThT fluorescence; note: nearly all actives have a fitted effect of over 55% in size
Target sequence (P10636 561-689 P618L limits assumed): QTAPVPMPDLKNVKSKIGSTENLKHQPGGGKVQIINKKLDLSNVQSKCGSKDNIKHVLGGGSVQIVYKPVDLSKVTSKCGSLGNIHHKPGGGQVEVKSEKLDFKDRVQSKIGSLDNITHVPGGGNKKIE
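Heparin-induced (20 uM) aggregation of recombinant human K18 P301L tau, 15 uM unlabeled with 0.24 uM labeled, pH 7 acetate buffer, 6 hr at 37 C with compound. Fibrils quantified by 30 uM ThT fluorescence after 1 hr ambient incubation.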
Tau FP inhib: tau fibrillization inhibition (FP); P10636; hit rate 0.39% among 280,000; AID 1468; K18 P301L tau heparin fibrillization, Alexa594 FP, 6 h; Potency, µM (highest dose often 57.7 µM), without a hit: top-dose activity, negative = inhibition, most hits filed as inhibitors; note: nearly all actives have a fitted effect of over 55% in size
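FP of Alexa 594-tau after heparin (20 uM) induction. Substrate: human K18 P301L, 15 uM unlabeled, 0.24 uM labeled. Buffer 100 mM sodium acetate pH 7. 6 hr, 37 C.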
Starred values were filed as active, the others as inactive; u = inconclusive; x = not tested or not shown; [ ] = remark or other dose. Compounds with a hit are over-represented: about 3.1% of the library has one in this group of screens. Unless noted, calls come from the whole dose curve; as a rule, active = well fitted curve in the direction sought with a large enough effect; inconclusive = small, poorly fitted or top-dose-only effect, or another doubt; inactive = no such curve, though single readings can be large; an effect the other way counts as inactive or inconclusive. Unless noted, % is set by controls: 0 for no effect and ±100 for the full control effect; potency is the fitted concentration of half-maximal effect.

SMILES	TexasRed fluor	Tau fluor cs	TRb-SRC2 inh	RGS12 GoLoco inh	Tau fibril ThT	Tau FP inhib
COc1ccc(-c2cc(=O)c3c(O)cc(O)c(-c4cc(-c5cc(=O)c6c(O)cc(O)cc6o5)ccc4OC)c3o2)cc1	-1%	-30%	2%	1%	-12%	18µM*
Cc1ccc(C2C(/C=C3/SC(=S)NC3=O)=C(c3cccs3)Oc3ccccc32)cc1 (centres undefined)	-19%	u	19%	9%	13µM*	-6%
COc1ccc(NC(=O)Nc2nnc(CC(=O)Nc3ccccc3)s2)cc1	-1%	-26%	-3%	15%	x	1%
CCc1n[nH]c(=S)n1/N=C/c1cc(OC)cc([N+](=O)[O-])c1O	-5%	-28%	-4%	12%	5µM*	-16%
Cc1cc(NCc2ccccn2)ccc1Br	-3%	-20%	-6%	2%	u	-2%
CCN(CC)S(=O)(=O)c1ccc(N2CCOCC2)c(NC(=O)C(C)(C)C)c1	-2%	13%	-4%	-1%	x	0%
Cc1ccc(N)cc1O	-1%	x	4%	2%	x	x
Cc1noc(C)c1-c1cc(Nc2ccc(F)cc2)ncn1	-4%	-21%	-1%	1%	-7%	0%
CC(=O)Oc1cc2cccc(OC(C)=O)c(=O)c2c(OC(C)=O)c1OC(C)=O	-13%	8.9µM*[quencher]	1%	-6%	3.5µM*	16µM*
COc1ccc(CNC(=O)CSc2ncc(S(=O)(=O)c3ccc(Br)cc3)c(=O)[nH]2)cc1	u	-4%	10%	x	-6%	4%
COc1ccc(C)cc1Nc1nc(N)c2cc(OC)c(OC)cc2n1	-4%	20µM*[quencher]	-1%	x	-5%	u
COc1ccc(-c2cc(C(F)(F)F)c3c(=O)n(-c4ccccc4)[nH]c3n2)cc1	-5%	u	-2%	2%	8.9µM*	8%
Cc1cc(NS(=O)(=O)c2ccc3nc(-c4ccccc4)[nH]c3c2)ccc1Br	-1%	u	6%	x	u	7.9µM*
Fc1ccc(N/N=C/c2ccc(N3CCOCC3)cc2)c(F)c1	-2%	u	1%	-1%	u	u
COc1ccc(S(=O)(=O)N(C)C)cc1NS(=O)(=O)c1ccc(F)c(F)c1F	-1%	4%	0%	-13%	6%	4%
Cc1ccc(C2=NC(=O)/C(=C/c3cc(O)c(O)c(Br)c3)S2)cc1	0%	2.8µM*[quencher]	11%	153%	4µM*	u
C[n+]1cc(-c2ccccc2)n2c1CCCCC2	-1%	-1%	-4%	4.5µM*	-2%	-2%
Cn1c(/C=C(\C#N)C(N)=S)ccc1-c1ccc(Br)cc1	-1%	-28%	0%	15%	1µM*	4%
CCCC(=O)Nc1ccc2c(c1)nc(CN1CCN(C(=O)OCC)CC1)n2C(C)C	100µM*[quencher]	-12%	-13%	x	-6%	-6%
O=C(Nc1nnc(S(=O)(=O)N2CCCC2)s1)c1ccccc1Br	0.05µM*[quencher]	-21%	-13%	x	u	1%
CC(C)Cn1cc(NC(=O)NCc2ccc(Cl)cc2)c2ccccc2c1=O	-1%	u	-9%	x	-3%	5%
COc1cc(-c2nc3ccc(Cl)cn3c2Nc2ccc3c(c2)OCO3)ccc1O	-5%	14µM*[quencher]	-7%	x	u	11%
Cc1ccc(C(=O)/C=C/c2cn(CN3CCN(C)CC3)c3ccccc23)cc1	-5%	14µM*[quencher]	-4%	1%	u	-9%
CC(=O)N(C1=C(O)c2ccccc2C(=O)C1=O)C1CCCCC1	-3%	-15%	2%	7%	-23%	4%
O=S(=O)(c1ccc(F)c2ccccc12)N1CCCCC1	0%	-12%	-30%	-5%	-3%	-2%

Screens as filed in PubChem.
